Measured values from PubChem BioAssay (Tox21).
Results filed as inconclusive are left out. Active and inactive are the calls of the source. Calls come from the whole dose curve.
% is set by controls: 0 for no effect and ±100 for the full control effect.

Test: qHTS assay for small molecule agonists of the antioxidant response element (ARE) signaling pathway - cell viability counter screen (AID 743203); note: nearly all actives have a fitted effect of over 55% in size
Details: ARE-bla HepG2 viability, CellTiter-Glo luminescence, 16 h; series mostly up to 73.3 µM
Description: National Center for Advancing Translational Sciences [NCATS]
NIH Chemical Genomics Center [NCGC]
U.S. Environmental Protection Agency [EPA]
National Institutes of Environmental Health Sciences [NIEHS]
National Toxicology Program [NTP]
U.S. Food and Drug Administration [FDA]
Oxidative stress has been implicated in the pathogenesis of a variety of diseases ranging from cancer to neurodegeneration. The antioxidant response element (ARE) signaling pathway plays an important role in the amelioration of oxidative stress. The CellSensor ARE-bla HepG2 cell line (Invitrogen) can be used for analyzing the Nrf2/antioxidant response signaling pathway. Nrf2 (NF-E2-related factor 2) and Nrf1 are transcription factors that bind to AREs and activate these genes. The CellSensor ARE-bla Hep G2 cell line contains a beta-lactamase reporter gene under control of the Antioxidant Response Element (ARE) stably integrated into HepG2 cells. The activation of the report gene under culture conditions can be detected by fluorescence intensity. This cell line has been used to screen the Tox21 10K compound library to identify agonists that induce oxidative stress. The cytotoxicity of the Tox21 compound library against the ARE-bla cell line was tested in parallel by measuring the cell viability using CellTiter-Glo assay (Promega, Madison, WI) in the same wells.
Tox21 Assay Protocol Summary:
ARE-bla HepG2 cells were dispensed at 2,000 cells/5 ul/well in 1536-well white wall/solid bottom plates using a Multidrop Combi (ThermoFisher Scientific, Waltham, MA) dispenser. After the assay plates were incubated at 37C/5% CO2 for 5 hrs, 23 nL of compounds dissolved in DMSO, positive controls or DMSO only was transferred to the assay plate by a pintool work station (Kalypsys, San Diego, CA). The plates were incubated at 37C/5% CO2 for 16 hrs, followed by addition of 4 ul/well of CellTiter-Glo reagent into the assay plates using a Flying Reagent Dispenser (Aurora Discovery, San Diego, CA). After 30 min incubation at room temperature, the luminescence intensity in the assay plates was measured using a ViewLux (PerkinElmer, Shelton, CT) plate reader.
In the case of `C[C@@H](O)[C@H]1C(=O)N2C(C(=O)O)=C(SCCN=CN)C[C@H]12`, the outcome is reported as “inactive”. For `CN1C(C)(C)CCCC1(C)C`, the outcome was “inactive”. With `O=C1c2cccc3c2[C@H](CCC3)CN1[C@@H]1CN2CCC1CC2` the outcome was “inactive”. With `O=C(O)Cc1ccc(Cl)cc1Cl` the outcome was “inactive”. For `C[Si](C)=O`, the viability change, negative = cytotoxic was -8.17% [at 8.36 µM] (inactive). For `CC1(CO)CN(c2ccccc2)NC1=O` (stereo not given), the outcome was “inactive”. With `COc1cc(NS(=O)(=O)c2ccc(N)cc2)nc(OC)n1` the outcome was “inactive”. In the case of `BrCCCCCBr`, the outcome is reported as “inactive”. For `Cc1cc(C(C)(C)C)c(O)c(C)c1CC1=NCCN1`, the outcome was “inactive”. For `Cc1cccc(C)c1OCC(C)N` (stereo not given), the outcome was “inactive”. With `OCCC(F)(F)C(F)(F)C(F)(F)C(F)(F)C(F)(F)C(F)(F)C(F)(F)C(F)(F)F` the outcome was “inactive”. With `CCCCC(CC)COCCO` (stereo not given) the outcome was “inactive”. In the case of `CC(C)CC(=O)O`, the outcome is reported as “inactive”. For `CCCC/C=C/C=C\C=O`, the outcome was “inactive”. For `CC(=O)NCc1c(I)c(NC(C)=O)c(I)c(C(=O)O)c1I`, the outcome was “inactive”. In the case of `CO[C@@H]1[C@@H](OC(N)=O)[C@@H](O)[C@H](Oc2ccc3c(O)c(NC(=O)c4ccc(O)c(CC=C(C)C)c4)c(=O)oc3c2C)OC1(C)C`, the outcome is reported as “inactive”. In the case of `OC[C@H](Cc1cccc(O)c1)[C@H](CO)Cc1cccc(O)c1`, the outcome is reported as “inactive”. For `C[C@@H](Oc1ccc(CNC(=O)c2cccnc2Oc2ccc3c(c2)OCO3)c(F)c1)C(=O)O`, the outcome was “inactive”. With `Cc1cccc2nccnc12` the outcome was “inactive”. For `FC(F)(F)c1ccccc1-n1ccnc1`, the outcome was “inactive”. For `O=C1c2ccccc2C(=O)N1CCl`, the outcome was “inactive”. For `Cc1c(I)c(=O)n(-c2ccccc2)n1C`, the outcome was “inactive”. For `Oc1ccccc1-c1nnco1`, the outcome was “inactive”. With `CC(=O)N[C@@H](CCC(=O)O)C(=O)O` the outcome was “inactive”. In the case of `CC(=O)c1ccc2c(c1)Cc1ccccc1-2`, the outcome is reported as “inactive”. For `O=S(=O)(O)c1cc(O)c2ccc(Nc3ccccc3)cc2c1`, the outcome was “inactive”. With `Nc1cccc(O)c1` the outcome was “inactive”. For `Cc1[nH]cnc1-c1ccc(Cl)cc1`, the outcome was “inactive”. In the case of `CC(N)C(=O)OC(C)(C)Cc1ccc(Cl)cc1` (stereo not given), the outcome is reported as “inactive”. With `CCOC(=O)c1ccc(OC(=O)CCCCCN=C(N)N)cc1` the outcome was “inactive”. In the case of `CCCC/C=C\CCCCCCCCCC=O`, the outcome is reported as “inactive”. In the case of `CC(C)(C)OC(=O)c1ccc(O)cc1`, the outcome is reported as “inactive”. For `CC1(C)S[C@@H]2[C@H](N=CN3CCCCCC3)C(=O)N2[C@H]1C(=O)O`, the outcome was “inactive”. With `CCCCOCCOC(=O)COc1nc(Cl)c(Cl)cc1Cl` the outcome was “inactive”. For `CN(C)CCOCCO`, the outcome was “inactive”. In the case of `Nc1nnc(-c2cccc(Cl)c2Cl)c(N)n1`, the outcome is reported as “inactive”. With `COc1ccc(-c2cc(=O)c3c(O)cc(O[C@@H]4O[C@H](CO[C@@H]5O[C@@H](C)[C@H](O)[C@@H](O)[C@H]5O)[C@@H](O)[C@H](O)[C@H]4O)cc3o2)cc1O` the outcome was “inactive”. In the case of `CC(=C(CCOC(=O)C(C)C)SSC(CCOC(=O)C(C)C)=C(C)N(C=O)Cc1cnc(C)nc1N)N(C=O)Cc1cnc(C)nc1N`, the outcome is reported as “inactive”. For `COC(=O)CCCCCCCC(=O)OC`, the outcome was “inactive”. In the case of `CC(=O)c1sc(C)nc1C`, the outcome is reported as “inactive”.
